Compounds with a hit are over-represented: about 7.6% of the library has one in this group of screens.
Cav32 inh: blocks human Cav3.2 T-type calcium channel; O95180; Cav3.2-expressing cells, Fluo-4 calcium fluorescence FDSS; hits give low values; B-score at 10 µM; actives 4% (n = 100,000);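 active = single-dose well whose peak fluorescence ratio is a statistical outlier from its plate by either plate-standardised score or position-corrected B-score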
M1 ag: activates the M1 muscarinic receptor | actives 3% (n = 64,000) | B-score at 10 µM | CHO-M1 cells, Fluo-4 calcium fluorescence, agonist mode; hits give high values;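 active = fluorescence rise, raw or as B-score row- and column-corrected plate score, outside the 99.7% band of its plate's samples, either direction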
M1 antag: blocks the rat M1 muscarinic receptor response to acetylcholine | CHO-M1 cells, Fluo-4 calcium, ACh EC80 antagonist mode; hits give low values | B-score at 10 µM | AID 628 | actives 3.4% (n = 64,000);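 active = calcium fluorescence response, raw or row-and-column corrected B-score, differing from the plate sample mean either way at a set confidence level, mostly lower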
Target sequence (P08482 whole entry, looked up): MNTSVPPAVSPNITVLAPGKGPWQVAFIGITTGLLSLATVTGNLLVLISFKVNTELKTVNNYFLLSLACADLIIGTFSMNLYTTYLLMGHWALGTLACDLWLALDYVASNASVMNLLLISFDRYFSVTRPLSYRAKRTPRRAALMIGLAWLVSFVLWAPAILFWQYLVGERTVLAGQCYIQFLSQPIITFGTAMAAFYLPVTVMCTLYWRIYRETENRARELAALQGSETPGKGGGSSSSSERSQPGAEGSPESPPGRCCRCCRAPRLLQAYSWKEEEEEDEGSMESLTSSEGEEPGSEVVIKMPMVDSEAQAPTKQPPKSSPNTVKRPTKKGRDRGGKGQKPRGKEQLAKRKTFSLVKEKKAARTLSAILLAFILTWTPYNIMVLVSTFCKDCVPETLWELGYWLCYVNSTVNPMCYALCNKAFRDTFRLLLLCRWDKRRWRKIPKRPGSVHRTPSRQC
PLAP act: activates human placental alkaline phosphatase; actives 1.2% (n = 96,000); purified PLAP enzyme, luminescent substrate read-out; hits give high values; P05187; activation fold at 20 µM; in the data active = activation fold above about 2
Active calls of the source: *; . = no result given.

SMILES	Cav32 inh	M1 ag	M1 antag	PLAP act
CCOC(=O)C1=C(c2ccccc2)NC(SCC(=O)Nc2ccccc2C)=C(C#N)C1c1ccco1 (centres undefined)	-7.4*	0.015	1.1	1
CCn1c2ccc(Cl)cc2c2nc3ccccc3nc21	-0.46	.	.	1
CCOC(=O)c1[nH]c(COC(=O)C2CC(=O)N(Cc3ccccc3)C2)c(C(=O)OCC)c1C (centres undefined)	-3.4	-0.56	0.47	1.4
O=C(CN1C(=O)CCC1=O)Nc1nc(-c2ccccn2)cs1	.	-0.2	0.0068	2.2*
CCC1(C)Cc2ccccc2-c2nc(NCCCO)n(-c3ccccc3)c(=O)c21 (centres undefined)	-1.9	.	.	1.3
CC(/C=N/NC(=O)C(O)c1ccccc1)=C\c1ccccc1 (centres undefined)	-2	.	.	0.7
Clc1ccccc1-c1nnn(Cc2ccc(-c3nn[nH]n3)cc2)n1	-4.9*	0.21	0.27	1.2
COC(=O)c1cc(OC)cc(O)c1C(=O)c1c(O)cc(C)cc1O	0.36	.	.	.
CC1(C)N=C(SCC(=O)Nc2ccc(Cl)cc2Cl)C(c2ccccc2)=N1	-5.7*	.	.	1.1
Cc1ccc(OCCN2CCN(C(=O)CCC(=O)Nc3nnc(C)s3)CC2)cc1	-0.43	-1.1	-0.77	.
Fc1ccc(-c2cnc[nH]2)cc1	.	-0.04	1.9*	0.9
CCN(CC)CC(=O)Nc1cc(C)c2c(=O)oc3ccccc3c2n1	.	0.72	0.026	.
Cc1ccc(C(C(=O)NCc2ccccc2)N(C(=O)c2csnn2)c2cccc3ccccc23)o1 (centres undefined)	-7*	.	.	1.4
Cn1cccc1Cc1nnc(SCC(=O)Nc2ccc3c(c2)OCO3)n1CCc1ccccc1	-9.2*	0.77	-0.52	1.6
O=C1CCC(=O)N1c1nc2n(n1)C(c1ccccc1)C=C(c1ccc(Br)cc1)N2 (centres undefined)	.	26*	-0.64	2*
CN(CC(CC(=O)Nc1nncs1)c1ccccc1)S(=O)(=O)c1ccc(Br)cc1 (centres undefined)	-9.5*	.	.	1.4
O=C1Nc2ccccc2C12OCC(COc1ccc(Cl)cc1)O2 (centres undefined)	-5.4*	0.4	-0.16	0.8
Cc1ccc(C2c3c(-c4ccccc4O)n[nH]c3C(=O)N2Cc2ccncc2)cc1 (centres undefined)	0.78	0.065	1.5	1.7
CN1CCN(CCC(=O)Nc2cccc(F)c2)CC1	-5*	-0.09	1.1	0.9
O=C1NC(Cc2c[nH]c3ccccc23)C(=O)N1CCOc1ccccc1 (centres undefined)	-2.1	0.16	-0.76	1.1
CC1(C)C(=O)Nc2ccccc2N1C(=O)COC(=O)c1ccc(Cl)c(S(=O)(=O)NCc2ccccc2)c1	-3.7*	.	.	1.7
CCOC(=O)c1ccc(Nc2cc(C)nc3ncnn23)cc1	0.35	-1.3	-0.37	2*
CCCCC(=O)O	-1.4	.	.	.
COc1ccc(-n2c(COc3ccc4ccccc4c3)nnc2SCC(=O)NCc2ccco2)cc1	-6.4*	.	.	2*
Cc1ccc(OCC(=O)c2c(O)c3ccccc3oc2=O)cc1C	-8.3*	.	.	0.9
SMILES	Cav32 inh	M1 ag	M1 antag	PLAP act
Cc1cc(NC(=O)CC23CC4CC(C2)CC(CC(=O)Nc2cc(C)on2)(C4)C3)no1	0.0092	0.012	0.29	1
Cn1c(=O)n(Cc2ccccc2)c(=O)c2c1nc1n2CCCN1Cc1ccccc1	.	0.44	2.9*	1
Cc1ccc(-c2nnn(CC(=O)N3CCCc4ccccc43)n2)cc1	-4.7*	.	.	0.9
Cc1c(NCc2cc(Cl)cc(Cl)c2O)c(=O)n(-c2ccccc2)n1C	-2.1	.	.	1.8
C=CCn1c(SCc2ccc(C(=O)Nc3ccccc3)cc2)nnc1-c1ccccc1	0.85	.	.	0.9
O=C(N/N=C/c1ccco1)c1cc(-c2cccc3ccccc23)n[nH]1	-6.2*	.	.	1.2
Cc1cc(C)nc(NS(=O)(=O)c2ccccc2)n1	-0.15	-0.0034	0.022	1
CC(C)CN(CC(C)C)S(=O)(=O)N1CCC(C(=O)NCCc2ccc(Cl)cc2)CC1	-1.7	.	.	1.3
Cc1noc(C)c1CSc1nc2ccccc2nc1NS(=O)(=O)c1ccc(Cl)cc1	-8.1*	0.86	-0.9	1.1
CCOC(=O)c1ccc(NC2OC(=O)c3ccccc32)cc1 (centres undefined)	1	0.8	0.9	0.9
CCn1c(SCC#N)nc2c(c1=O)C1(CCCC1)Cc1ccccc1-2	-6.9*	-0.54	0.012	1.6
CC(C)(C)OC(=O)N1CCCC1C(=O)NC(Cc1ccccc1)C(=O)O (centres undefined)	0.32	0.31	-0.085	1.3
COc1ccc(CNC(=O)c2noc3c2CCCC3)cc1	-5.4*	0.72	0.32	0.9
COc1ccc(-c2cn3c(C)c(C(=O)N4CCN(c5ccc(OC)cc5)CC4)sc3n2)cc1	.	-0.9	0.61	.
O=C(Nc1nc2ccc(Cl)cc2s1)c1ccc(Br)o1	-3.6*	-0.3	0.26	0.8
Oc1ccc(CN2CCc3ccccc3C2)c2cccnc12	-1.2	.	.	2.1*
Brc1ccc(/C=C/C=N/Nc2nc3ccccc3s2)cc1	0.64	.	.	1.1
COc1ccc(-c2cc(=O)n(-c3nc4ccccc4[nH]3)[nH]2)cc1	-1.2	-0.17	-0.21	1.7
Cc1ccc(C)c(N(CC(N)=O)S(C)(=O)=O)c1	1.3	0.067	2.1*	0.8
Cn1cc(CC(=O)N2CCN(c3ccc(Cl)cc3)CC2)c2ccccc21	-4.5*	0.099	0.11	0.8
C=CCOc1ccc(/C(O)=C2/C(=O)C(=O)N(CCCn3ccnc3)C2c2cccs2)cc1 (centres undefined)	-0.019	1.1	0.51	1.5
CCCCP(=O)(CCCC)Cc1ccccc1	-0.46	.	.	0.9
CSc1cccc(NC(=O)C2CCN(S(=O)(=O)c3ccc(F)cc3)CC2)c1	-2.6	1.2	-0.35	1.3
COc1ccc(/C=C/C(=O)c2ccccc2)cc1COc1ccccc1F	-4.2*	.	.	1
COCC(=O)NC1CCN(C(=O)Nc2ccc(Br)cc2)CC1	0.56	-0.15	-1.4	1.4
SMILES	Cav32 inh	M1 ag	M1 antag	PLAP act
CC(C)(C)c1ccc(C(=O)N2CCC(C(=O)NCCC3=CCCCC3)CC2)cc1	-5*	.	.	1.4
CCOC(=O)c1c(C)[nH]c(C(=O)COC(=O)C(C)N2C(=O)C3CCCCC3C2=O)c1C (centres undefined)	-3.2*	.	.	1.4
CCOc1cc(S(=O)(=O)NC2CCCCC2)ccc1F	-0.001	.	.	0.7
Nc1nonc1C(=O)NCCNCc1cc(Br)ccc1OCc1ccccc1F	-6.9*	2.8*	-0.99	1.4
Cc1sc2ncnc(NCC(C)(C)N3CCOCC3)c2c1C	1.9	.	.	1.1
Cc1ccc(C)c(NS(=O)(=O)c2cc(C(=O)NCCSC3CCCCC3)ccc2C)c1	-4.5*	.	.	1.4
Cc1ccc(S(=O)(=O)NC(=O)Nc2c(C)n(C)n(-c3ccccc3)c2=O)cc1	0.94	0.52	0.24	1.1
CCC1(CC)Cc2ccccc2-c2nc(CN3CCOCC3)[nH]c(=O)c21	-0.68	0.43	-0.1	1.7
CCCOC(=O)c1ccc(-c2c(C)noc2-c2ccc(OC)cc2O)o1	-4.4*	1.2	-0.3	1.1
C/C(=N\NC(=O)c1ccc(Br)cc1)C1C(=O)c2ccccc2C1=O	-4.2*	.	.	0.9
COC(=O)Cc1[nH]nc2c1C(c1cccc(OC)c1OC)C(C#N)=C(N)O2 (centres undefined)	0.25	-0.11	-0.017	2*
O=C(Nc1nc2ccccc2[nH]1)c1ccccc1	0.63	.	.	1.7

Screening data: PubChem BioAssay, several laboratories
